KB-3-1 tox = KB-3-1 parental cell cytotoxicity. AID 1347075. KB-3-1 viability, CellTiter-Glo ATP luminescence, 72 h. Potency, µM (highest dose often 46.1 µM), hits mostly cytotoxic. 400,000 compounds, 1.4% hits; further: nearly all actives have a fitted effect of over 60% in size
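Multi-concentration cytotoxicity screen in KB-3-1 cells grown in DMEM lacking phenol red with 10% FBS. After 72 h at 37 °C with compound, ATP-dependent luminescence was recorded.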
DT40 TDP1 no CPT = qHTS for Inhibitors of human tyrosyl-DNA phosphodiesterase 1 (TDP1): qHTS in cells in absence of CPT; 420,000 compounds, 15% hits; AID 686978, 2013; Potency, µM (series often up to 46.2 µM), without a hit: top-dose activity change, negative = growth inhibition, usual class: inhibitors; DT40 Tdp1-/- hTDP1 cells, no CPT, ATP luminescence, 48 h; further: nearly all actives have a fitted effect of over 55% in size
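Chicken DT40 Tdp1-/- cells complemented with human TDP1, screened without camptothecin (DMSO vehicle only), 400 cells/well. Compounds pin-transferred, cells incubated at 37 °C for at least 48 hr. Growth read as ATP-dependent luminescence (CellTiter-Glo, 30 min at RT).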
HT1080 IDH1KD tx = kills HT-1080 cells with IDH1 knockdown; HT-1080 IDH1 knockdown viability, ATP luminescence, 48 h; AID 686971; Potency, µM (top dose mostly 46.1 µM), without a hit: top-dose activity, negative = toxicity, hits mostly cytotoxic; 360,000 compounds, 2% hits;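 further: 0% = DMSO wells and -100% = cell-free medium wells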
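% activity derives from luminescence (CellTiter-Glo), normalised to DMSO and no-cell wells. HT-1080-IDH1KD cells, 750/well, had 48 h compound exposure at 37 °C.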
KB-V1 cytotox = KB-V1 MDR subline cytotoxicity; KB-V1 MDR cells viability, CellTiter-Glo, 72 h; Potency, µM (titrated, usually from 46.1 µM), hits mostly cytotoxic; 400,000 compounds, 3.4% hits; further: nearly all actives have a fitted effect of over 60% in size
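In this primary screen, KB-V1 cells overexpressing P-gp are incubated with library compounds (lowest to highest concentration) for 72 h at 37 degrees C before a luminescent ATP viability read.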
HT1080NT lethal = kills 2HG-producing HT-1080-NT fibrosarcoma cells; HT-1080-NT fibrosarcoma viability, CellTiter-Glo ATP luminescence, 48 h; Potency, µM (top dose mostly 46.1 µM), for inactives: at the top dose activity, negative = less viability, usual class: cytotoxic; 360,000 compounds, 1.6% hits;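 further: NT is the 2HG producing partner of a matched IDH1 knockdown line; 0% = DMSO-treated cells and -100% = media-only wells without cells; nearly all actives have a fitted effect of over 55% in size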
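Luminescent CellTiter-Glo readout after 48 hours of compound exposure at 37 degrees C defined viability of HT-1080-NT cells. Activity was normalized to DMSO wells and cell-free media wells; concentration-response curves were fitted and assigned curve classes.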
DT40 TDP1 CPT = growth inhibition of DT40 Tdp1-/-;hTDP1 cells with camptothecin (screen for TDP1 inhibitors) | chicken DT40 Tdp1-/-;hTDP1 cells + 20 nM CPT, ATP luminescence, 48 h | Potency, µM (highest dose often 46.2 µM), without a hit: at the highest dose activity change, negative = growth inhibition, usual class: inhibitors | 420,000 compounds, 12% hits; further: nearly all actives have a fitted effect of over 55% in size
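Cell growth measured by CellTiter-Glo luminescence after a minimum 48 h, 37 C compound exposure with 20 nM CPT in Tdp1-knockout DT40 cells stably expressing hTDP1, seeded 400/well; qHTS titration format.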
* hit, by the source's call; i = inactive; ? = inconclusive; / = no result shown; [ ] = dose if it differs, or a comment. Rows were chosen to be rich in hits. Some 19% of all compounds tested hit in one or more screens of this group. The call rests on the fitted dose curve; in most records, active means well fitted curve in the direction sought with a large enough effect; inconclusive means small, poorly fitted or top-dose-only effect, or another doubt; inactive means no such curve, though single readings can be large; an effect the other way counts as inactive or inconclusive. Unless noted, on the % scale 0 is the no-effect control and ±100 the full control effect; potency means the concentration at half of the fitted maximal effect.

SMILES | KB-3-1 tox | DT40 TDP1 no CPT | HT1080 IDH1KD tx | KB-V1 cytotox | HT1080NT lethal | DT40 TDP1 CPT
Cc1cccc(NC(=O)C2CCCN(c3nnc(-n4c(C)ccc4C)s3)C2)c1C (configuration not stated) | / | 14.6µM* | / | / | / | 14.6µM*
CC(C)(C)c1nnc(N/N=C/c2cc(Br)ccc2O)n(N)c1=O | ? | 2.31µM* | ? | ? | ? | 2.59µM*
COc1ccc(CCC(=O)Nc2ccc(C)c(S(=O)(=O)N(C)C)c2)cc1OC | i | 16.4µM* | -28.6% | ? | -1.5% | ?
O=C(c1ccc(OC2CCN(Cc3ccc(C(F)(F)F)cc3)CC2)cc1)N1CCCCC1 | i | 20.6µM* | 16.4% | i | 13.3% | ?
O=C1CN(c2ccc(Cl)cc2)C2(CCCCC2)S1 | i | ? | 6.0% | i | 1.2% | 29.1µM*
O=C1C=CC(=O)N1c1ccc(OC(F)F)cc1 | ? | 0.651µM* | 16.4µM* | ? | ? | 0.411µM*
CC1(C)CC(=O)C(C=Nc2cccnc2/N=C/C2=C(O)CC(C)(C)CC2=O)=C(O)C1 | i | ? | 3.7% | i | 0.8% | 4.61µM*
Cc1ccccc1-c1nc(CS(=O)(=O)CC(=O)NCC(C)c2ccccc2)c(C)o1 (configuration not stated) | i | 16.4µM* | / | ? | / | ?
Cc1ccc(S(=O)(=O)CCSc2n[nH]c(=O)n2-c2ccc3c(c2)OCCO3)cc1 | i | 20.6µM* | -11.8% | i | -16.6% | ?
Oc1ccc(-c2cnns2)c(O)c1 | i | 4.61µM* | -28.1% | i | -17.9% | 4.11µM*
O=C(CSC1=NNC(c2ccccn2)S1)Nc1ccc(C(F)(F)F)cc1 (configuration not stated) | ? | 3.66µM* | 4.11µM* | i | 14.6µM* | 4.11µM*
CCOCCCN(Cc1ccco1)C(=O)c1cc2c(s1)-c1c(C)cccc1OC2 | i | 23.1µM* | / | ? | / | ?
CCCC(=O)Nc1ccc2c(c1)nc(CN1CCN(C(=O)OCC)CC1)n2C | i | -6.2% | -3.5% | i | 2.9% | 0.1%
Cc1ccc(-c2nnc(SCC(=O)NC3CCCc4ccccc43)n2N)cc1 (configuration not stated) | i | ? | 5.9% | ? | 11.2% | ?
CCNC(=O)N1c2ccc(OCC)cc2C(C)=CC1(C)C | i | 18.4µM* | 15.6% | i | 22.8% | ?
CC(C)(C)c1ccc(OCC(=O)NCC2(N3CCOCC3)CCCCC2)cc1 | / | 16.4µM* | / | / | / | 13µM*
N#CCC1c2ccccc2CCN1C(=O)Nc1ccc(C(F)(F)F)cc1 (configuration not stated) | i | ? | ? | i | ? | ?
COc1ccc(C(CC(=O)Nc2ccc(C(C)=O)cc2)N2Cc3ccccc3C2=O)cc1 (configuration not stated) | / | -4.2% | / | / | / | -9.2%
CCOC(=O)c1ccc(NC(=O)c2c(NCc3cc(OC)ccc3OC)sc3c2CCC3)cc1 | i | ? | / | i | / | 16.4µM*
COc1ccc(/C=C/C(=O)Nc2ccccc2F)cc1S(=O)(=O)N1CCOCC1 | i | -17.1% | -16.4% | i | 3.8% | ?
O=C(C[C@H]1C[C@H](C(=O)N2CCCCC2)[C@@]2(CCc3ccccc3)c3[nH]c4cc(-c5ccco5)ccc4c3CCN2C1=O)NCc1cccc(C(F)(F)F)c1 | i | 20.6µM* | 0.7% | i | -2.6% | ?
CCc1ccccc1NC(=O)Cn1c(=O)n(CCc2ccccc2)c(=O)c2sc3ccccc3c21 | i | ? | / | i | / | -18.0%
CC(=O)c1ccc(OCCCOc2cccc3cccnc23)cc1 | i | ? | -1.2% | i | -4.2% | ?
O=C1Cc2c([nH]c3ccc([N+](=O)[O-])cc23)-c2ccccc2N1 | 0.82µM* | 1.84µM* | 2.06µM* | ? | -9.6% | 1.84µM*
CC(C)(C)c1ccc(OCCn2c(CCNC(=O)C3CCCCC3)nc3ccccc32)cc1 | ? | 3.16µM* | / | ? | / | 11.2µM*
SMILES | KB-3-1 tox | DT40 TDP1 no CPT | HT1080 IDH1KD tx | KB-V1 cytotox | HT1080NT lethal | DT40 TDP1 CPT
Cc1cc2c(cc1C)C(c1cccc([N+](=O)[O-])c1)CC(=O)N2 (configuration not stated) | i | 18.4µM* | ? | ? | ? | 23.1µM*
Cc1ccc(C(=O)NC(=S)c2c(C)cc3ccccn23)cc1 | i | ? | -13.5% | i | -4.4% | ?
Cc1ccc(F)cc1C(=O)N1CCCCC1c1cc(C(=O)Nc2ccc(F)c(Cl)c2)no1 (configuration not stated) | ? | 14.6µM* | -16.4% | i | -12.9% | 20.6µM*
COc1cc(/C=N/Nc2nc(Nc3ccccc3)nc(N3CCCCC3)n2)ccc1OCC(=O)O | i | ? | 25.8% | i | 2.1% | ?
COc1ccc(N2CC(NC(=O)c3ccc4c(c3)OCO4)CC2=O)cc1 (configuration not stated) | / | -20.2% | / | / | / | -24.1%
O=C(c1ccco1)N1CCN(c2ncnc3c2[nH]c2ccc(Br)cc23)CC1 | ? | 23.1µM* | ? | ? | ? | ?
COc1ccccc1C1c2ccc3ccccc3c2Oc2ncn(CCN(C)C)c(=N)c21 (configuration not stated) | ? | 16.4µM* | 8.2µM* | ? | 10.3µM* | ?
COc1ccccc1CNC(=O)c1cn(C)c2ccc(S(=O)(=O)N(C)C3CCCCC3)cc2c1=O | i | ? | / | i | / | ?
COc1cc(C(=O)N(C)CCOc2ccccc2)ccc1OCC(=O)Nc1cccc(C(F)(F)F)c1 | i | 16.4µM* | -26.2% | ? | ? | 25.9µM*
CC(C(=O)Nc1ccccc1)N(C)Cc1cccs1 (configuration not stated) | i | -27.7% | 17.5% | i | 15.6% | -11.5%
Cc1ccc(-c2nnc(SCC(=O)Nc3ccc4c(c3)oc3ccccc34)n2C)c(Cl)c1 | i | -25.5% | -3.7% | 2.59µM* | ? | ?
CCN(CC)CCNC(=O)c1ccc(NC(=O)c2ccc(S(=O)(=O)N3CCCCCC3)cc2)cc1 | ? | ? | -3.4% | ? | -6.9% | ?
Cc1cc(Cl)ccc1N=C1N=C(N)c2ccccc21 | i | ? | ? | i | 23.1µM* | ?
O=C(NCc1cccc(F)c1)Nc1nnc([C@@H]2C[C@H](O)[C@@H](CO)O2)s1 | i | -1.8% | ? | i | 10.6% | 7.5%
COc1ccc(S(=O)(=O)N2CCCCC2)cc1NC(=O)CN(C)C1CCCCC1 | i | ? | -18.0% | i | -22.3% | ?
Cc1cccc(OCC(=O)NCc2ccc3c(c2)CCN3C(=O)c2ccc(Cl)cc2)c1 | i | -5.0% | / | i | / | -3.9%
Cn1c(C(=O)Nc2ccc3c(c2)OCO3)cc2sccc21 | i | ? | 1.9% | ? | 2.6% | ?

Bioassay records deposited in PubChem BioAssay by National Center for Advancing Translational Sciences (NCATS).
